From PubChem BioAssay AID1851 (National Center for Advancing Translational Sciences (NCATS), 2009)
Out of some 16,000 compounds screened, about 5,800 (36%) were called active. About 23% were inconclusive and are not listed. The call rests on the fitted dose curve; in most records, active means well fitted curve in the direction sought with a large enough effect; inconclusive means small, poorly fitted or top-dose-only effect, or effect the other way; inactive means no such curve, though single readings can be large or run the other way. The list shows a part of the results.

Molecular target: Cytochrome P450 2C19 (Homo sapiens) (UniProt P33261)
Assay: Cytochrome panel assay with activity outcomes
Details: recombinant CYP, pro-luciferin dealkylation, luminescence, p450-cyp2c19; series mostly up to 57.1 µM; activity, negative = inhibition: at the top concentration
On the % scale 0 is the no-effect control and ±100 the full control effect.

Cytochrome P450 2C19 (Homo sapiens), sequence (P33261 whole entry, looked up): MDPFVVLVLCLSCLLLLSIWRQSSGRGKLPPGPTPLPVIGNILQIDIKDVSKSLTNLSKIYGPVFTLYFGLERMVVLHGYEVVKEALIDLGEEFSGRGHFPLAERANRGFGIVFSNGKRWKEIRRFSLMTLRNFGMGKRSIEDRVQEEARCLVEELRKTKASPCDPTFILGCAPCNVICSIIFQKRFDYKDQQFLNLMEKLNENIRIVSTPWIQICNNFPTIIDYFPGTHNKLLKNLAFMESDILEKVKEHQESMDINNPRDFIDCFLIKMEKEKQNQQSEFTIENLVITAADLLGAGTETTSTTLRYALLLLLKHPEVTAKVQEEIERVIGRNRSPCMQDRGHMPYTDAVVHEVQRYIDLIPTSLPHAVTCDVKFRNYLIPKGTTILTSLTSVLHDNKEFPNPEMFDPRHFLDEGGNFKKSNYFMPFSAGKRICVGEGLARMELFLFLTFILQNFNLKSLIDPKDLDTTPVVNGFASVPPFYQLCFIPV

AC50, active:
CN(Cc1ccco1)c1ncncc1-c1cccc(C#N)c1 20 µM, COc1cccc(NC(=O)c2oc3ccccc3c2NC(=O)c2ccc3c(c2)OCO3)c1 3.55 µM, CSc1ccc(Cl)c(C(=O)NCCOc2cc(C)ccc2C(C)C)c1 5.01 µM, NCCCCCc1nnc(SCc2ccc(Cl)cc2Cl)o1 5.62 µM, COc1ccc(CNc2ccnc(-c3cccnc3)n2)c(OC)c1 2 µM, O=C(c1cnc(N2CCN(c3ncccn3)CC2)c2ccccc12)N1CCN(c2ncccn2)CC1 10 µM, COc1ccc(-c2cc([C@H](O)[C@@H]3CCCCN3)c3ccccc3n2)cc1 3.98 µM, O=c1c2ccccc2c(-c2ccccc2)nn1Cc1ccc(Cl)cc1 1.12 µM, S=C1SCN(Cc2ccccn2)CN1Cc1ccco1 2.24 µM, COc1ccc(S(=O)(=O)N2CC3C4C=CC(C4)C3C2)cc1 (stereo not given) 0.891 µM, O=C(CCCn1c(=S)[nH]c2ccc(Br)cc2c1=O)NCC1CCCO1 (stereo not given) 3.55 µM, COc1ccccc1NC(=S)NC(=O)c1ccc(-c2ccc(Cl)cc2)o1 8.91 µM, Nc1cc(=O)nc(SCC(=O)Nc2cccc3ccccc23)n1CCc1ccccc1 14.1 µM, COc1ccc(S(=O)(=O)N2CCc3ccccc3C2)cc1OC 0.447 µM, CC(C)C(NC(=O)C12CC3CC(CC(C3)C1)C2)C(=O)NC1=NCCS1 (stereo not given) 10 µM, CCN1C(=O)[C@@H]2[C@H]3C(=CC[C@@H]2C1=O)C1(OCCCO1)[C@H]1O[C@@H]1[C@H]3O 1.58 µM, CS[C@]12C(=O)C[C@]3(C)[C@@H](CC[C@@]3(O)C(=O)CO)[C@@H]1CCC1=CC(=O)CC[C@]12C 3.16 µM, CN(C)c1ccc(-c2cc(-n3ccnc3)ncn2)cc1 7.94 µM, COC(=O)c1cc2c(ccn2-c2ccc(F)cc2)n1CC(C)C 3.16 µM, COc1ccc(-c2cc(C(F)F)nc(-n3nc(C)cc3C)n2)cc1 28.2 µM, COC(=O)c1nn(-c2ccccc2)c(=O)cc1Oc1ccccc1 14.1 µM, CCOc1cc(/C=N/NC(=O)c2cccc([N+](=O)[O-])c2)ccc1OS(=O)(=O)c1ccccc1 14.1 µM, CC(=O)c1ccc(NC(=O)C2(c3ccccc3)CCOCC2)cc1 14.1 µM, Cc1ccc(SCCNC(=O)c2ccc(C)c(S(=O)(=O)Nc3ccccc3C)c2)cc1 2.51 µM, COc1cccc(-c2nc(Nc3ccncc3)c3ccccc3n2)c1 3.16 µM

activity, negative = inhibition, inactive:
O=c1cc(O)cc(/C=C\c2ccc(O)c(O)c2)o1 -24.2%, OCCNc1ncnc2nc[nH]c12 10.2% [at 11.4 µM], c1c[nH]c(CN2CCN(Cc3ncc[nH]3)CC2)n1 -25.8% [at 11.4 µM], COC(=O)c1cc(OC)c(OC)cc1NC(=S)N1CCN(C)CC1 -13.3%, N[C@@H](Cc1c[nH]c2ccccc12)C(=O)O -11.9%, CCc1ccc(OCC(=O)Nc2ccc(-c3nc4ccccc4o3)c(O)c2)cc1 -6.32%, N#CCCn1nnc2ccccc21 -23.8%, Cn1c(=O)c2c(-c3cccc(F)c3)c3c(nc2n(C)c1=O)-c1ccccc1C3O (stereo not given) -77.1%, O=C(O)COc1c(Cl)cc(Cl)c2cccnc12 26% [at 11.4 µM], Cc1nn(CC(=O)NCc2ccccc2)c(C)c1[N+](=O)[O-] 10.9%, CC(=O)OC[C@@H]1O[C@H](C/C=N\O[C@@H](C)CN2CCCCc3nc(C)c(C)cc32)C=C[C@@H]1OC(C)=O 34.1% [at 11.4 µM], CC1=C(C(=O)NCCN2CCN(C)CC2)C2(CCC(C)CC2)OC1=O (stereo not given) -19.5%, NS(=O)(=O)Cc1noc2ccccc12 -11.9%, Cc1nc2cnc(Oc3ccccc3)nc2n(C2CC2)c1=O -18.6%, CCOCCCNC(=O)CCS(=O)(=O)Cc1ccc(C)cc1 -54.9%, O=C(c1ccco1)N1CCC[C@@]2(CCN(Cc3ccccc3)C2)C1 -21.5%, CC(=O)n1c(COS(C)(=O)=O)nc2ccccc21 6.98% [at 11.4 µM], CN(C)S(=O)(=O)c1ccc(C(=O)Nc2ccc(CN3CCCC3)cc2)cc1 -17.7%, Cn1c(=O)c(-c2ccc(Cl)cc2)nc2cnc(Oc3cccc(Cl)c3)nc21 9.78%, COc1ccc(/C=N/NC(=O)C2CCN(c3ncc(C(F)(F)F)cc3Cl)CC2)cc1 -2.67%
